From the supplement of paper PMC10849652
About 7,900 targets were measured; listed, in parts, are those with a hit and a random draw of the rest. About 0.6% of all pairs of compound and target were hits.

Key:
Test in all cases: log2 fold change, soluble protein after heating vs DMSO (PISA); higher = thermal stabilisation; K562 cells, 10 uM, 30 min; active = over 0.2 and 3.5 SD of the protein, either way, in both replicates (recomputed)
[1] = compound: COC1=CC=C(C=C1)CN2C=CC3=C2C=C(C=C3)C(=O)NO
Outline: (§1)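 Aliquots of K562 cells (2×10^6 cells/mL) treated with 10 μM compound for 30 min were heated for 3 min over 48°C-58°C. After pooling and extraction in PBS with 0.5% NP-40 at 4°C, soluble protein from a 21,000xg, 90 min spin was quantified by TMTpro 16plex LC-MS/MS with channel sums equalised. Thermal stability is expressed against control samples, from duplicates, as a log2 fold change.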

[2] = compound: CON(C)C(=O)N1N=C(c2cc(F)ccc2F)S[C@@]1(CCCN)c1ccccc1 [filanesib]
Outline: as §1

[3] = compound: CO[C@H]1C[C@@H]2CC[C@@H](C)[C@@](O)(O2)C(=O)C(=O)N2CCCC[C@H]2C(=O)O[C@H]([C@H](C)C[C@@H]2CC[C@H](n3cnnn3)[C@H](OC)C2)CC(=O)[C@H](C)/C=C(\C)[C@@H](O)[C@@H](OC)C(=O)[C@H](C)C[C@H](C)/C=C/C=C/C=C/1C [zotarolimus]
Outline: as §1

[4] = compound: COc1cc(C(=O)O)ccc1NC(=O)[C@@H]1N[C@@H](CC(C)(C)C)[C@](C#N)(c2ccc(Cl)cc2F)[C@H]1c1cccc(Cl)c1F [idasanutlin]
Outline: as §1

[5] = compound: COc1cc(Nc2ncc3c(n2)-c2ccc(Cl)cc2C(c2c(F)cccc2OC)=NC3)ccc1C(=O)O [alisertib]
Outline: as §1

[6] = compound: COc1cc2nc(-c3cc(F)ccc3O)nc(N[C@@H]3CNC[C@H]3C(C)(C)O)c2cc1OC
Outline: as §1

[7] = compound: COc1cc2ncnc(Nc3ccc(F)c(Cl)c3)c2cc1OCCCN1CCOCC1 [gefitinib]
Outline: as §1

[8] = compound: COc1cccc2cc(-c3nc([C@H]4CC[C@H](C(=O)O)CC4)n4ncnc(N)c34)[nH]c12
Outline: as §1

[9] = compound: CS(=O)(=O)CCNCc1ccc(-c2ccc3ncnc(Nc4ccc(OCc5cccc(F)c5)c(Cl)c4)c3c2)o1 [lapatinib]
Outline: as §1

[10] = compound: CS(=O)(=O)c1ccc(-c2cnc(N)c(C(=O)Nc3ccccc3)n2)cc1
Outline: as §1

[11] = compound: C[C@@H](Oc1cc(-c2cnn(C3CCNCC3)c2)cnc1N)c1c(Cl)ccc(F)c1Cl [crizotinib]
Outline: as §1

[12] = compound: C[C@@H]1COCCN1C2=NC(=NC(=C2)C3(CC3)S(=O)(=O)C)C4=C5C=CNC5=CC=C4
Outline: as §1

[13] = compound: C[C@H](C1=CC=C(C=C1)C(=O)NC2=C3C=CNC3=NC=C2)N
Outline: as §1

[14] = compound: C[C@H](Nc1ncnc2nc[nH]c12)c1cc2cccc(Cl)c2c(=O)n1-c1ccccc1 [duvelisib]
Outline: as §1

[15] = compound: Cc1cc(Nc2cc(N3CCN(C)CC3)nc(Sc3ccc(NC(=O)C4CC4)cc3)n2)n[nH]1 [tozasertib]
Outline: as §1

[16] = compound: Cc1cc(SCc2sc(-c3ccc(C(F)(F)F)cc3)nc2C)ccc1OCC(=O)O
Outline: as §1

[17] = compound: Cc1ccc(-n2nc(C(C)(C)C)cc2NC(=O)Nc2ccc(OCCN3CCOCC3)c3ccccc23)cc1 [doramapimod]
Outline: as §1

[18] = compound: Cc1ccc(C(=O)N(CCCN)[C@@H](c2nc3cc(Cl)ccc3c(=O)n2Cc2ccccc2)C(C)C)cc1 [ispinesib]
Outline: as §1

[19] = compound: CS(=O)(=O)N1CCN(Cc2cc3nc(-c4cccc5[nH]ncc45)nc(N4CCOCC4)c3s2)CC1 [pictilisib]
Outline: as §1

[20] = compound: Cc1cc(Nc2cc(CN3CCOCC3)c3nc(C)c(Cc4ccc(Cl)cc4F)n3n2)n[nH]1 [gandotinib]
Outline: as §1

Measured: log2 fold change

ILRUN (UniProt Q9H6K1)
inactive: [1] -0.051 | [2] -0.016 | [3] 0.042 | [4] -0.101 | [5] -0.03 | [6] -0.002 | [7] 0.048 | [8] 0.09 | [9] 0.08 | [10] -0.033 | [11] 0.115 | [12] 0.028 | [13] -0.038 | [14] 0.021 | [15] -0.087 | [16] 0.029 | [17] 0.005 | [18] 0.032

MBLAC1 (UniProt A4D2B0)
inactive: [1] 0.11 | [3] 0.008 | [4] 0.056 | [5] -0.161 | [6] -0.064 | [8] 0.086 | [9] 0.01 | [19] 0.043 | [11] 0.038 | [13] -0.007 | [14] 0.019 | [20] -0.056 | [16] -0.017 | [17] 0.169 | [18] -0.142

MGRN1 isoform 2 (UniProt O60291)
Sequence of UniProt O60291 (O60291 whole entry, looked up): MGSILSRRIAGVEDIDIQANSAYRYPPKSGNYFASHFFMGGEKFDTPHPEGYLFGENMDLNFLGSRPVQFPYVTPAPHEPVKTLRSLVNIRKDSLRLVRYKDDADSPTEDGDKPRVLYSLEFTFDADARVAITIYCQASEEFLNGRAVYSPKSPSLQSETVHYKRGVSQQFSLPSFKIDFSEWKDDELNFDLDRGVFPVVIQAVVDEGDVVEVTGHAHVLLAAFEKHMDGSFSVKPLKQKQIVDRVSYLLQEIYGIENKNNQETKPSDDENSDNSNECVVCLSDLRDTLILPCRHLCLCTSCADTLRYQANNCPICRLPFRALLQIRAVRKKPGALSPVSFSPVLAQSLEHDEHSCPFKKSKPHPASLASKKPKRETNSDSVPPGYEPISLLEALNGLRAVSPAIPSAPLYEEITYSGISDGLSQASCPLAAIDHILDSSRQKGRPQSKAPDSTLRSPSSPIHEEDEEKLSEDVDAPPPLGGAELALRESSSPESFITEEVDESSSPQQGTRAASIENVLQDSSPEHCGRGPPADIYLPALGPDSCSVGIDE
inactive: [1] -0.015 | [3] -0.017 | [4] -0.108 | [6] 0.069 | [9] -0.238 | [19] -0.004 | [11] -0.015 | [13] 0.225 | [20] 0.06 | [15] -0.136 | [17] 0.012 | [18] -0.225

LGALS8 isoform 2 (UniProt O00214)
inactive: [1] 0.202 | [2] 0.264 | [3] 0.053 | [4] 0.182 | [5] -0.021 | [8] -0.278 | [19] -0.183 | [10] -0.002 | [11] -0.023 | [12] -0.255 | [13] 0.323 | [14] -0.223 | [20] -0.144 | [15] 0.016 | [16] 0.204 | [17] 0.146

INTS5 (UniProt Q6P9B9)
inactive: [1] -0.02 | [2] -0.055 | [4] 0.045 | [5] -0.019 | [6] -0.111 | [7] -0.017 | [8] -0.004 | [9] 0.13 | [10] 0.029 | [11] -0.013 | [12] 0.058 | [14] 0.047 | [15] 0.076 | [16] 0.008 | [17] 0.006 | [18] 0.025

MASTL (UniProt Q96GX5)
Sequence of UniProt Q96GX5 (Q96GX5 whole entry, looked up): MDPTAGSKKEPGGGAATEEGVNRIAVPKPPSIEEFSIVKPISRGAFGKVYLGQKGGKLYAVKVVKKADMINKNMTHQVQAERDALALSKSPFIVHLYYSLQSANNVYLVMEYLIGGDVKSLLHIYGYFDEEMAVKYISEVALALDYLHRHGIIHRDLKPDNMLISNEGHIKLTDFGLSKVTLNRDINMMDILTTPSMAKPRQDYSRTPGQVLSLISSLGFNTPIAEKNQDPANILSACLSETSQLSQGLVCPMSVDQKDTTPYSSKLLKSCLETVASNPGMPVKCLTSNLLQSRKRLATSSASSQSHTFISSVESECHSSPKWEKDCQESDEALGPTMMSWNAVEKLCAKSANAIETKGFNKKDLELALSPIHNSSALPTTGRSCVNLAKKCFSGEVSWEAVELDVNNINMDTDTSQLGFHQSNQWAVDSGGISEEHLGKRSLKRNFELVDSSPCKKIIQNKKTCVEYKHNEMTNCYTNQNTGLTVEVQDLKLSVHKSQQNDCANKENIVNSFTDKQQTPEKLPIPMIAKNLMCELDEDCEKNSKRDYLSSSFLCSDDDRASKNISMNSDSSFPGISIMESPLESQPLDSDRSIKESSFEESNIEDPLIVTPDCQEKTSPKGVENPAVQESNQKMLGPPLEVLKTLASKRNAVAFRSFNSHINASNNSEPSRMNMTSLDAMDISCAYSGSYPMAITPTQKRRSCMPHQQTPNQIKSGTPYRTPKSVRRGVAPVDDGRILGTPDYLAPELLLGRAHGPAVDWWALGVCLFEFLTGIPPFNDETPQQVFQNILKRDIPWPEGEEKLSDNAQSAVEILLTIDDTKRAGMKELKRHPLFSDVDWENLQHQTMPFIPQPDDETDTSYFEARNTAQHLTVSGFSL
inactive: [1] 0.147 | [2] -0.09 | [3] 0.088 | [4] 0.072 | [5] -0.09 | [7] -0.107 | [8] -0.155 | [10] -0.058 | [11] 0.092 | [12] 0.179 | [13] 0.046 | [14] -0.199 | [16] -0.12 | [17] -0.075 | [18] 0.099

KCNK5 (UniProt O95279)
inactive: [1] 0.059 | [2] -0.117 | [3] -0.044 | [5] -0.408 | [6] -0.541 | [8] 0.193 | [9] -0.227 | [19] -0.007 | [10] 0.087 | [11] -0.164 | [12] 0.339 | [13] -0.013 | [14] 0.213 | [20] -0.03 | [16] 0.242 | [17] -0.165

ITM2B (UniProt Q9Y287)
inactive: [1] -0.109 | [2] 0.092 | [3] -0.042 | [4] -0.03 | [5] 0.083 | [6] -0.037 | [7] -0.047 | [8] 0.138 | [9] -0.116 | [10] 0.065 | [11] -0.193 | [12] -0.032 | [13] 0.038 | [14] -0.15 | [15] 0.033 | [16] -0.032 | [17] 0.043 | [18] 0.131

MCM10 (UniProt Q7L590)
inactive: [1] 0.303 | [2] -0.192 | [5] -0.097 | [6] -0.103 | [7] -0.014 | [8] 0.1 | [9] 0.204 | [19] -0.118 | [10] -0.171 | [11] -0.015 | [12] -0.102 | [20] 0.092 | [15] 0.144 | [17] -0.01

MAPRE3 isoform 2 (UniProt Q9UPY8)
inactive: [1] 0.192 | [3] 0.008 | [4] 0.155 | [6] -0.176 | [7] -0.02 | [9] -0.265 | [11] 0.22 | [13] 0.06 | [15] -0.264 | [17] 0.007

LRFN1 (UniProt Q9P244)
inactive: [1] -0.054 | [2] 0.151 | [3] 0.031 | [6] 0.025 | [9] -0.048 | [10] 0.108 | [11] -0.006 | [12] -0.15 | [13] -0.198 | [14] 0.038 | [15] -0.042 | [16] 0.009 | [17] -0.09 | [18] 0.102

MAP3K20 (UniProt Q9NYL2)
Sequence of UniProt Q9NYL2 (Q9NYL2 whole entry, looked up): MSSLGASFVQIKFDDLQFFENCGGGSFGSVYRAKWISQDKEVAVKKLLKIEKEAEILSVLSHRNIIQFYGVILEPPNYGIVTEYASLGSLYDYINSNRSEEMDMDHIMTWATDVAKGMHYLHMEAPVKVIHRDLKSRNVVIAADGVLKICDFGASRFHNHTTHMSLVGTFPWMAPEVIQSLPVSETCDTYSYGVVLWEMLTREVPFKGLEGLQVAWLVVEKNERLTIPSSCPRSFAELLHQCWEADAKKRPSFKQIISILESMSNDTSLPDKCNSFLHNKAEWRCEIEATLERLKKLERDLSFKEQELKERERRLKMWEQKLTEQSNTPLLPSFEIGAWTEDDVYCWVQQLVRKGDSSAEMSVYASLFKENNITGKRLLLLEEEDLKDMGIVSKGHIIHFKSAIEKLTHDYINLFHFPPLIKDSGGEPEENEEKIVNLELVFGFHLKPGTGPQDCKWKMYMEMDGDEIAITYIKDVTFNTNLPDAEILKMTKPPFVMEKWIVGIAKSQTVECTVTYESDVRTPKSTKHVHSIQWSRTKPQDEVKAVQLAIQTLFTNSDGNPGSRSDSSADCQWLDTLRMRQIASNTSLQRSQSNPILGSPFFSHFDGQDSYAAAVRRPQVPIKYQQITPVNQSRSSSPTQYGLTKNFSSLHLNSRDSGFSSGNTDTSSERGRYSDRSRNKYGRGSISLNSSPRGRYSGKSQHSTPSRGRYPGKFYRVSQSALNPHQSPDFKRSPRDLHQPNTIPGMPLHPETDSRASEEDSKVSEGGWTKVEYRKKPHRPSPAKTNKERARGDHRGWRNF
inactive: [1] 0.04 | [2] 0.075 | [3] 0.033 | [4] 0.064 | [6] 0.048 | [7] -0.042 | [8] -0.059 | [9] 0 | [19] -0.02 | [10] -0.003 | [11] -0.01 | [12] -0.065 | [13] 0.059 | [14] -0.022 | [20] -0.025 | [15] 0.002 | [16] 0.053 | [17] -0.072 | [18] -0.141

LYN isoform 2 (UniProt P07948)
inactive: [1] -0.2 | [2] -0.212 | [3] -0.054 | [4] -0.027 | [6] 0.074 | [7] 0.069 | [9] -0.046 | [11] -0.211 | [12] -0.281 | [13] -0.294 | [17] 0.159
active: [10] -0.791

MELK (UniProt Q14680)
Sequence of UniProt Q14680 (Q14680 whole entry, looked up): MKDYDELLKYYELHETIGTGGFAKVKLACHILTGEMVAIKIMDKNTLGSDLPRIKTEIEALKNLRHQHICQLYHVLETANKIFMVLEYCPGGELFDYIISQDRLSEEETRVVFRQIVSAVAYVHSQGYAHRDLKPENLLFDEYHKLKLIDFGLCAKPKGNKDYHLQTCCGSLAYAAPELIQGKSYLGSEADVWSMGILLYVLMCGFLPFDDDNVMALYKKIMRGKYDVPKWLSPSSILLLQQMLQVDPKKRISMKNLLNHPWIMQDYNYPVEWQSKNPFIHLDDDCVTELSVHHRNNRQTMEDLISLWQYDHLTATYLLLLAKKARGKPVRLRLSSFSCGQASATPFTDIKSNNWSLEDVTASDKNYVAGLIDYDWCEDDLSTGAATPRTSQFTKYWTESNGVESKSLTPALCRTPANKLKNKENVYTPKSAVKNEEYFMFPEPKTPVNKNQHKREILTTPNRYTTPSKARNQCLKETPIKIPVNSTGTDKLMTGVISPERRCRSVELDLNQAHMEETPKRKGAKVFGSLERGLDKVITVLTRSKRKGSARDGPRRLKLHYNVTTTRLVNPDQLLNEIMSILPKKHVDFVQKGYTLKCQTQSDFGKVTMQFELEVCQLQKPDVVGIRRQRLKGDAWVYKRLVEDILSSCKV
active: [6] -3.59
inactive: [1] 0.072 | [2] -0.116 | [3] -0.019 | [4] 0.061 | [7] 0.253 | [9] -0.006 | [19] -0.079 | [10] 0.109 | [11] -0.128 | [12] -0.099 | [13] 0.054 | [14] -0.063 | [20] -0.046 | [15] -0.087 | [16] -0.047 | [17] -0.011

MAP4K2 (UniProt Q12851)
inactive: [1] 0.02 | [2] -0.143 | [3] -0.083 | [6] 0.426 | [7] 0.034 | [9] -0.011 | [10] -0.032 | [13] -0.129 | [15] 0.158 | [17] -0.091

MAP3K20 isoform 2 (UniProt Q9NYL2)
inactive: [1] 0.044 | [2] 0.068 | [4] 0.407 | [6] 0.036 | [7] -0.003 | [8] -0.242 | [9] -0.121 | [10] 0.038 | [11] -0.182 | [12] 0.082 | [15] -0.191 | [17] 0.096

METAP1D (UniProt Q6UB28)
active: [1] 0.342
inactive: [2] -0.097 | [3] 0.054 | [4] 0.079 | [5] -0.085 | [6] 0.021 | [7] -0.029 | [8] -0.035 | [9] -0.062 | [10] -0.009 | [11] -0.041 | [12] 0.147 | [13] -0.037 | [14] 0.03 | [15] -0.055 | [16] 0.01 | [17] -0.091 | [18] -0.032

LMBR1 isoform 3 (UniProt Q8WVP7)
Sequence of UniProt Q8WVP7 (Q8WVP7 whole entry, looked up): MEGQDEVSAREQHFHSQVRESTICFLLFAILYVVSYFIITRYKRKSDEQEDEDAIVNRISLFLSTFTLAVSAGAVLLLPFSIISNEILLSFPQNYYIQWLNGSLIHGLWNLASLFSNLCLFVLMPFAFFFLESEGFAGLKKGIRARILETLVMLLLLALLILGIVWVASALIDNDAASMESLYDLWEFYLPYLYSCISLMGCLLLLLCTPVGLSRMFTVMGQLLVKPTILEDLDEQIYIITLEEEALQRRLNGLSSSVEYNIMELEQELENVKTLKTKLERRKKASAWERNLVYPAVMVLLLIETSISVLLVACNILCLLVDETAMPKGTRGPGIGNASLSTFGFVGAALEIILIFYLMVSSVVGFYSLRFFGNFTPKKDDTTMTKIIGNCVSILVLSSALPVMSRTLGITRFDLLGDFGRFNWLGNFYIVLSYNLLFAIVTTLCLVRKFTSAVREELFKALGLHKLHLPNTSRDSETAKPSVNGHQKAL
inactive: [1] -0.165 | [2] -0.267 | [3] -0.033 | [4] 0.156 | [5] 0.016 | [6] -0.218 | [8] 0.029 | [9] -0.043 | [19] 0.043 | [10] 0.086 | [11] -0.198 | [12] 0.019 | [13] -0.05 | [14] 0.095 | [15] 0.028 | [16] 0.04 | [17] 0.032 | [18] -0.477
active: [20] -0.812

MAP4K4 isoform 3 (UniProt O95819)
Sequence of UniProt O95819 (O95819 whole entry, looked up): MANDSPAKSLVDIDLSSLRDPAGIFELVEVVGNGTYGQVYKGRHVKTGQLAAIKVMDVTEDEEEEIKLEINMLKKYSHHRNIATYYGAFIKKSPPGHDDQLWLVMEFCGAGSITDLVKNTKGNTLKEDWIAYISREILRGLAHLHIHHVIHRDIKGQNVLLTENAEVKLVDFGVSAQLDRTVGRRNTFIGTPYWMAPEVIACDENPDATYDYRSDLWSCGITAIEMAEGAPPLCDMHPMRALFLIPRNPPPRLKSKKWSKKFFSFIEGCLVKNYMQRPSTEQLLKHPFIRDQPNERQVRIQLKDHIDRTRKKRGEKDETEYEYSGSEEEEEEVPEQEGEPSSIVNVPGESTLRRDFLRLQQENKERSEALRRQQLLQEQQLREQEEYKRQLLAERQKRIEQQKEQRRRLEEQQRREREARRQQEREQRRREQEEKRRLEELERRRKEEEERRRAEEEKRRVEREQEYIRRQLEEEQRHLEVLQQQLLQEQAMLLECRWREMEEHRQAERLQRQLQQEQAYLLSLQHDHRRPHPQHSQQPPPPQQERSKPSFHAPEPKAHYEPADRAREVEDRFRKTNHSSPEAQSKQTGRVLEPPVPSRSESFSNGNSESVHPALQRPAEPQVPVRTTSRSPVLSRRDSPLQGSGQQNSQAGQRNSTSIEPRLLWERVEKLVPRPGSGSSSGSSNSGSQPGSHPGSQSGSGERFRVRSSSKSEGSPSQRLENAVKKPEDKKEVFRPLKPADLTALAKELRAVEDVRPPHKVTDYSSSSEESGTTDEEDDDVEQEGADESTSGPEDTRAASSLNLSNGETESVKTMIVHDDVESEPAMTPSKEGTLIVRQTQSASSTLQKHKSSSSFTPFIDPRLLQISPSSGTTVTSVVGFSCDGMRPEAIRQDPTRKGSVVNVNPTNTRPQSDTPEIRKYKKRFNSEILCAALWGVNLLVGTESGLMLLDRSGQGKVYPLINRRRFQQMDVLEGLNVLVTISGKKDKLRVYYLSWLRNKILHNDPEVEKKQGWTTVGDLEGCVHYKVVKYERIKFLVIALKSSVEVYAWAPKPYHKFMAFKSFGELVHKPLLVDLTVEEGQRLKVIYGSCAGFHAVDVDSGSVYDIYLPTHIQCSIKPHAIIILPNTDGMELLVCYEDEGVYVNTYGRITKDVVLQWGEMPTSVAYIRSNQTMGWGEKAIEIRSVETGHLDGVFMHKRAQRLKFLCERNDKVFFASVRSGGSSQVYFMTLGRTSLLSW
inactive: [1] -0.021 | [2] 0.032 | [3] 0.021 | [4] 0.093 | [6] -0.05 | [7] 0.01 | [8] 0.02 | [9] -0.021 | [19] -0.153 | [10] -0.058 | [12] 0.002 | [13] -0.055 | [14] 0.091 | [20] 0.311 | [15] -0.169 | [16] 0.017 | [17] -0.156 | [18] -0.05

MED7 (UniProt O43513)
Sequence of UniProt O43513 (O43513 whole entry, looked up): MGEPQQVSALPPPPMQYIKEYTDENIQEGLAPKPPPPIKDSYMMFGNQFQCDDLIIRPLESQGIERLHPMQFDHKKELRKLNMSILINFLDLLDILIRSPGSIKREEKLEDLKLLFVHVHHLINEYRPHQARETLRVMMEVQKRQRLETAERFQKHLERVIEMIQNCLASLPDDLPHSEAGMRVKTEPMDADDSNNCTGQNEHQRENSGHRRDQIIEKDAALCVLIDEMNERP
inactive: [1] -0.021 | [2] -0.01 | [3] 0.07 | [4] -0.159 | [6] -0.049 | [7] -0.022 | [9] -0.116 | [10] -0.03 | [11] 0.11 | [12] -0.031 | [13] -0.081 | [14] -0.046 | [15] 0.004 | [16] 0.049 | [17] -0.199 | [18] 0.017

ITGA2B (UniProt P08514)
inactive: [1] 0.004 | [2] 0.086 | [3] -0.065 | [4] 0.138 | [6] 0.074 | [7] -0.086 | [9] 0.033 | [10] -0.076 | [11] -0.068 | [12] -0.077 | [13] 0.045 | [14] -0.11 | [20] 0.283 | [15] 0.15 | [16] 0 | [17] 0.031 | [18] -0.088
active: [19] -0.589
